Compound activity: PubChem BioAssay, several laboratories
An excerpt weighted towards active compounds, which were near 4.8% of everything screened.
TIM10 inh – inhibits growth of TIM10 yeast strain; hit rate 1.4% among 330,000; S. cerevisiae TIM10 strain growth, BacTiter-Glo luminescence, 24 h; inhibition, % at 10 µM;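 active = inhibition of 40% or more at the single tested concentration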;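 note: wild-type TIM10 isogenic control strain grown at permissive 25 °C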
PfHsp90 yeast 2 – growth inhibition of yeast expressing Plasmodium Hsp90. inhibition, % at 9.4 µM. S. cerevisiae expressing PfHsp90, BacTiter-Glo ATP, 48 h; yeast lacking PDR1 and PDR3 efflux regulators. hit rate 0.32% among 310,000;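 active = every replicate shows inhibition above about 80%, whatever the replicate mean, limit read from the data; inconclusive = mean inhibition reaches the set limit but some replicate falls short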;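 note: 0% = DMSO neutral controls and 100% = 20 µM radicicol positive controls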
NALP1 yeast inh – inhibitors of NALP1 inflammasome in yeast. S. cerevisiae NALP1/ASC/caspase-1 growth, X-gal OD620, 72 h. inhibition, % at 10 µM. hit rate 0.61% among 280,000; in the data active = inhibition mostly above about 24%, no sharp cut-off; inactive = mostly below about 32%
tim10-1 inh – growth inhibitors of tim10-1 mutant yeast; S. cerevisiae tim10-1 ts strain growth, BacTiter-Glo, 24 h; inhibition, % at 20 µM; hit rate 2.2% among 330,000; AID 463190;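 active = inhibition of at least 40%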;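 note: mutant grown at 25 °C; 0% = DMSO wells with yeast and 100% = wells holding no yeast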
SKKanGAS inh – blocks kanamycin growth of S. pyogenes SKKanGAS strain. BacTiter-Glo, 6 h. inhibition, % at 7.5 µM. hit rate 1.3% among 300,000. AID 1662;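 active = mean replicate score, as percent of positive control median, at least 50; inconclusive = mean below 50 but one replicate at or above 50; inactive = mean and every replicate below 50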;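 note: strain carries kanamycin resistance gene driven by streptokinase promoter and grows in 40 µg/ml kanamycin; loss of luminescence reflects streptokinase promoter inhibition or plain growth inhibition; 0% = median of DMSO wells and 100% = positive control at its reference dose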
tim23-1 inh – inhibits growth of tim23-1 mutant yeast | hit rate 1.3% among 330,000 | S. cerevisiae tim23-1 growth, BacTiter-Glo luminescence, 24 h | AID 463212 | inhibition, % at 20 µM;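 active = growth inhibition of the mutant yeast at or above 50%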;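 note: temperature-sensitive mutant grown at 25 °C; plate controls were DMSO-treated mutant yeast for no effect and medium wells lacking yeast for full effect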
tim10-1 confirm – confirmation of tim10-1 mutant yeast growth inhibitors; shares compounds with tim10-1 inh; S. cerevisiae tim10-1 ts strain growth, BacTiter-Glo, 24 h; inhibition, % at 20 µM; hit rate 56% among 7,400;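 active = inhibition of yeast growth at or above a set limit in either of two repeat tests at 20 µM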;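 note: tim10-1 mutant grown at permissive 25 °C to find synthetic lethal compounds; 0% = DMSO yeast wells and 100% = medium wells without yeast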
Numbers without * were called inactive; ? = inconclusive; · = no result shown.

SMILES | TIM10 inh | PfHsp90 yeast 2 | NALP1 yeast inh | tim10-1 inh | SKKanGAS inh | tim23-1 inh | tim10-1 confirm
c1ccc(-c2nc(CSc3n[nH]c(-c4cccs4)n3)cs2)cc1 | 37 | 5 | 16 | 42* | -13 | 39 | 34*
Cc1ccc(CNC(=O)c2ccc3c(c2)S(=O)(=O)c2ccccc2C3=O)o1 | 3 | 0 | · | -6 | 10 | 4 | ·
O=C(O)c1ccc(NS(=O)(=O)c2ccc(N3C(=O)CCC3=O)cc2)cc1 | -13 | 20 | 13 | 1 | -2 | 0 | ·
O=C(Nc1cccc(C(=O)N2CCN(c3cccc(Cl)c3)CC2)c1)c1ccccc1 | 36 | · | 17 | 48* | 9 | 31 | 37*
C=CCn1c(SCc2ccc(C#N)cc2)nnc1-c1ccc(C)cc1 | 17 | · | 6 | 44* | -3 | 36 | 28
O=C(Nc1ccc(CN2CCOCC2)cc1)c1ccc(-c2cc(Cl)ccc2Cl)o1 | 14 | 8 | 11 | 44* | 10 | 11 | 29
Cc1ccc(NC(=O)c2ccccc2)cc1OC(=O)c1ccccc1 | 22 | -10 | -3 | 8 | -14 | 25 | ·
COc1ccc(C(CNC(=O)c2cccc(S(=O)(=O)Nc3ccccc3OC)c2)N2CCCC2)cc1 (stereo not given) | -20 | 10 | · | -36 | 20 | -49 | ·
Cc1nn(-c2ccccc2)c2c1c(C)c(CCC(=O)N1CCOCC1)c(=O)n2C | 12 | -22 | 2 | 41* | 7 | 31 | 14
Cc1nc2scc(C)n2c(=O)c1S(=O)(=O)N1CCN(c2cccc(C(F)(F)F)c2)CC1 | 17 | 7 | -5 | 50* | 3 | 47 | 43*
O=C(C1CCCO1)N1CCN(c2c3c(nc4cc(-c5ccc(F)cc5)nn24)CCC3)CC1 (stereo not given) | 12 | 4 | -11 | 6 | 4 | 25 | ·
Cc1ccccc1CC(=O)N1CCOCC1 | 2 | -1 | 19 | -19 | 1 | -12 | ·
Cc1cc(C)cc(NC(=S)/C(=C(\[O-])c2ccc(Cl)cc2Cl)[n+]2ccc(C(C)(C)C)cc2)c1 | 7 | 6 | · | 9 | 0 | 7 | ·
Cc1ccc(NC(=O)C2=C(O)CCn3c2nc2ccccc23)cc1 | 20 | -26 | 10 | 43* | -6 | 27 | 0
O=C(C=Cc1ccccc1Cl)c1ccccc1 | · | -45 | · | · | · | · | ·
OC1CCN(c2cc(-c3ccccc3)nc3cc(-c4ccc(F)cc4)nn23)CC1 | 32 | 13 | 1 | 31 | 35 | 16 | ·
COc1ccc(/C=N/NC(=O)COc2ccccc2-c2ccccc2)cc1 | 25 | 7 | 30 | 45* | 30 | 37 | 15
CCc1ccc2c(c1)C(O)(CC(=O)c1cccs1)C(=O)N2 (stereo not given) | -13 | · | 13 | 16 | -7 | 15 | ·
O=C(Cc1ccc(S(=O)(=O)N2CCCCC2)s1)Nc1ccc(F)c(F)c1 | 25 | -14 | 23 | 47* | 0 | 33 | 28
C=CCNc1nnc(SCC(=O)Nc2ccccc2OC)c2ccccc12 | 25 | 7 | 5 | 2 | 1 | 18 | ·
COC(=O)C(Cc1cccc(C)n1)(c1ccccc1)c1ccccc1 | · | 26 | 19 | · | 7 | · | ·
Cc1ccc(-c2cc(C(=O)Nc3cccnc3)c3ccccc3n2)s1 | 28 | 12 | 6 | 42* | 5 | 35 | 13
CCCCC(=O)Nc1nc2ccc(C(=O)OC)cc2s1 | 35 | -25 | 11 | 46* | 6 | 29 | 20
CC(C)C(c1nnnn1Cc1ccco1)N1CCN(c2cccc(Cl)c2)CC1 (stereo not given) | 22 | 5 | -1 | 41* | -4 | 40 | 15
Cc1ccc(NC(=S)NNC(=O)c2ccccc2OC(F)F)cc1 | 29 | -4 | -38 | 40* | -1 | 17 | 39*
SMILES | TIM10 inh | PfHsp90 yeast 2 | NALP1 yeast inh | tim10-1 inh | SKKanGAS inh | tim23-1 inh | tim10-1 confirm
OCCNc1nc(Nc2ccc(Cl)cc2)nc(N2CCCC2)n1 | 16 | 2 | · | 25 | 0 | 35 | ·
CC1CCN(S(=O)(=O)c2ccc3c(c2)NC(=O)CS3)CC1 | 23 | -2 | 1 | 42* | -1 | 46 | 23
C=Cc1ncc(OC)c2c1[nH]c1ccccc12 | 22 | -26 | · | 44* | -7 | 31 | 37*
O=S(=O)(c1ccc2c(c1)CCCN2)N1CCCC1 | 22 | 3 | · | 18 | · | 20 | ·
COc1cc(N=C2C(=O)N3c4c(cccc42)C(C)=CC3(C)C)cc(OC)c1 | 16 | -7 | 38 | 20 | 0 | 28 | ·
COCCCNc1c2c3c(cccc3[nH]c1=O)C(=O)c1ccccc1-2 | 31 | 21 | 15 | 41* | · | 16 | 23
COc1ccc(-c2nn(CCC#N)cc2/C=N/O)cc1 | -2 | 20 | -10 | 1 | 0 | 6 | ·
CCCOc1ccc(NC(=O)CC2C(=O)N(CC)C(=S)N2Cc2cccs2)cc1 (stereo not given) | 14 | 25 | -6 | 50* | 3 | 10 | 35*
O=C1CNC(=S)N1Cc1ccc(F)cc1 | 12 | 17 | 18 | -3 | -4 | 6 | ·
COc1ccccc1-c1nnc(Sc2nc([N+](=O)[O-])nn2C)o1 | 35 | · | -12 | 48* | 1 | 44 | 42*
Cc1cc(Nc2cccc(Cl)c2)nc(NCc2ccccc2)n1 | 8 | -8 | 42 | 45* | 17 | 45 | 24
CCn1c(=O)c2c(O)cc(=O)oc2c2ccccc21 | 29 | · | -8 | 25 | -1 | 40 | ·
Cn1c(O)c(C2=c3ccccc3=NC2=O)[nH]c1=S | 2 | -11 | 29 | 9 | -24 | -4 | ·
Cc1ccccc1CN(CC(=O)Nc1cccc([N+](=O)[O-])c1)S(=O)(=O)c1ccc(Cl)cc1 | 12 | 8 | 29 | 45* | 14 | 33 | 24
COc1ccc(C(=O)CC(=O)c2ccccc2O)cc1OC | 15 | -6 | 11 | 18 | 10 | 18 | ·
Cc1ccccc1NS(=O)(=O)c1cccc2nsnc12 | 6 | 5 | -1 | 6 | -1 | 11 | ·
COc1ccc(N2CCN(C(c3ccccc3OC)c3nnnn3Cc3ccco3)CC2)cc1 (stereo not given) | 4 | 4 | 11 | 40* | 2 | 13 | 22
CCN(CC)CCOC(=O)c1ccc(NC(=O)/C=C/c2cccs2)cc1 | -3 | -23 | 20 | 15 | -5 | 0 | ·
Cc1ccccc1C(=O)NC(=S)Nc1sc2c(c1C#N)CCC(C)C2 (stereo not given) | 20 | -46 | -14 | 14 | 42 | 10 | ·
CN(CC(=O)O/N=C(\N)c1ccc([N+](=O)[O-])cc1)S(=O)(=O)c1ccc2ccccc2c1 | 34 | · | 7 | 45* | 4 | 34 | 47*
Cc1cc(NC(=O)c2sccc2C)n(-c2nc3ccccc3[nH]2)n1 | 21 | 58 | 3 | 49* | 63* | 44 | 24
COc1ccccc1-c1cn[nH]c1-c1ccc(O)cc1O | 15 | -13 | -5 | 5 | -3 | -6 | ·
